Results on four compounds are retold here after PubChem BioAssay (EPA / NIEHS).

Read-out in test [1]: Epidermal growth factor receptor (EGFR), EGFR (gene 1956)
As to the kind of experiment: BSK_hDFCGF_EGFR: BioMAP Diversity Plus: hDFCGF Assay for Epidermal growth factor receptor (EGFR) Biomarker Activity (AID 2283057). Conditions: primary human foreskin fibroblasts; actives raise or lower the signal. The procedure, abridged:
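EGFR levels by ELISA in human dermal fibroblast cultures, 24 h post-treatment, fitted bidirectionally versus DMSO. Parallel wells stained with sulforhodamine B to detect overt cytotoxicity.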

Read-out in test [2]: Interleukin-8 (IL8), CXCL8 (gene 3576)
As to the kind of experiment: BSK_hDFCGF_IL8: BioMAP Diversity Plus: hDFCGF Assay for Interleukin-8 (IL8) Biomarker Activity (AID 2283058). The note with it: primary human foreskin fibroblasts; actives raise or lower the signal. The procedure, abridged: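 Fibroblast monolayers (human foreskin, hDFCGF) received test chemical for 24 h before ELISA detection of IL-8; either increases or decreases relative to DMSO count as activity.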

Test [3] can be described thus: BSK_hDFCGF_Proliferation: Cell Proliferation Assessment in the BioMAP Diversity Plus: hDFCGF Assay (AID 2283059).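 Further: curves fitted for both rise and fall of signal versus DMSO baseline.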 Conditions: primary human foreskin fibroblasts. The procedure, abridged:
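Steps: dose primary human dermal fibroblasts (foreskin); […] fix in 10% TCA; stain with 0.1% SRB; read 560 nm; fit gain or loss of signal against DMSO.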

Read-out in test [4]: Macrophage colony-stimulating factor (MCSF), CSF1 (gene 1435)
Briefly: BSK_hDFCGF_MCSF: BioMAP Diversity Plus: hDFCGF Assay for Macrophage colony-stimulating factor (MCSF) Biomarker Activity (AID 2283060). The note with it: primary human foreskin fibroblasts; actives raise or lower the signal. The procedure, abridged: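 fibroblasts (human foreskin, primary), 24 h post-dose; M-CSF by ELISA; bidirectional fit, DMSO = baseline.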

Read-out in test [5]: TIMP metallopeptidase inhibitor 1 (TIMP1), TIMP1 (gene 7076)
Briefly: BSK_hDFCGF_TIMP1: BioMAP Diversity Plus: hDFCGF Assay for TIMP metallopeptidase inhibitor 1 (TIMP1) Biomarker Activity (AID 2283062). Conditions: primary human foreskin fibroblasts; actives raise or lower the signal. The procedure, abridged: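 Bidirectional curve fitting against DMSO baseline yielded this endpoint, based on ELISA detection of TIMP-1 in primary human foreskin fibroblasts exposed to compound for 24 h.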

Read-out in test [6]: Monokine induced gamma interferon (MIG), CXCL9 (gene 4283)
Briefly: BSK_hDFCGF_MIG: BioMAP Diversity Plus: hDFCGF Assay for Monokine induced gamma interferon (MIG) Biomarker Activity (AID 2283063). The note with it: primary human foreskin fibroblasts; actives raise or lower the signal. The procedure, abridged:
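Endpoint derived by bidirectional fitting relative to DMSO; MIG quantified via ELISA in primary human foreskin fibroblasts harvested 24 h after dosing.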

Read-out in test [7]: Matrix Metallopeptidase 1 (MMP1), MMP1 (gene 4312)
As to the kind of experiment: BSK_hDFCGF_MMP1: BioMAP Diversity Plus: hDFCGF Assay for Matrix Metallopeptidase 1 (MMP1) Biomarker Activity (AID 2283064). Conditions: primary human foreskin fibroblasts; actives raise or lower the signal. The procedure, abridged: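 MMP1 levels quantified by ELISA 24 h after dosing human dermal fibroblast cultures, with parallel SRB total-protein staining for overt cytotoxicity. Data fitted in both directions against DMSO baseline.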

Read-out in test [8]: Vascular cell adhesion molecule 1 (VCAM1), VCAM1 (gene 7412)
Briefly: BSK_hDFCGF_VCAM1: BioMAP Diversity Plus: hDFCGF Assay for Vascular cell adhesion molecule 1 (VCAM1) Biomarker Activity (AID 2283065). Conditions: primary human foreskin fibroblasts; actives raise or lower the signal. The procedure, abridged: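 Measured after 24 h chemical treatment of primary human skin fibroblasts, VCAM-1 was detected by ELISA and concentration-response analysed in both directions versus DMSO vehicle.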

Read-out in test [9]: Plasminogen activator inhibitor-1 (PAI1), SERPINE1 (gene 5054)
As to the kind of experiment: BSK_hDFCGF_PAI1: BioMAP Diversity Plus: hDFCGF Assay for Plasminogen activator inhibitor-1 (PAI1) Biomarker Activity (AID 2283066). The note with it: primary human foreskin fibroblasts; actives raise or lower the signal. The procedure, abridged: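 PAI-1 levels in human dermal foreskin fibroblasts were quantified by ELISA 24 h after dosing, with gain or loss analysed against DMSO. Overt cytotoxicity was checked by sulforhodamine B total-protein staining in parallel cultures.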

Read-out in test [10]: Intercellular Adhesion Molecule 1 (ICAM1), ICAM1 (gene 3383)
Briefly: BSK_KF3CT_ICAM1: BioMAP Diversity Plus: KF3CT Assay for Intercellular Adhesion Molecule 1 (ICAM1) Biomarker Activity (AID 2283067). Conditions: primary human keratinocytes with fibroblasts; actives raise or lower the signal. The procedure, abridged:
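Bidirectional curve fitting against a DMSO baseline was applied to ICAM-1 ELISA signal from primary human skin co-cultures harvested 24 h after treatment, with SRB staining of parallel wells for overt cytotoxicity.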

Read-out in test [11]: Interferon-gamma inducible Protein 10 (IP10), CXCL10 (gene 3627)
Briefly: BSK_KF3CT_IP10: BioMAP Diversity Plus: KF3CT Assay for Interferon-gamma inducible Protein 10 (IP10) Biomarker Activity (AID 2283068). The note with it: primary human keratinocytes with fibroblasts; actives raise or lower the signal. The procedure, abridged: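 KF3CT co-culture (keratinocytes + foreskin fibroblasts), 24 h compound, IP-10 by ELISA; bidirectional fit vs DMSO baseline.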

Test [12] is described as follows: BSK_KF3CT_SRB: Viability Assessment in the BioMAP Diversity Plus: KF3CT Assay (AID 2283069).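 Further: read 24 h after compound addition.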 The note with it: primary human keratinocytes with fibroblasts. The procedure, abridged: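 Cytotoxicity was gauged by SRB staining (0.1% SRB, 10% TCA fixation, 560 nm) of parallel cultures at 24 h. The cells were primary human skin keratinocytes co-cultured with fibroblasts, and activity was fitted in both directions against DMSO.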

Read-out in test [13]: Interleukin-1 alpha (IL1a), IL1A (gene 3552)
Briefly: BSK_KF3CT_IL1a: BioMAP Diversity Plus: KF3CT Assay for Interleukin-1 alpha (IL1a) Biomarker Activity (AID 2283070). Conditions: primary human keratinocytes with fibroblasts; actives raise or lower the signal. The procedure, abridged:
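IL-1a was detected by ELISA 24 h after chemical treatment of a co-culture of human skin keratinocytes and foreskin fibroblasts. Gain or loss of signal was fitted against the DMSO baseline.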

Read-out in test [14]: TIMP metallopeptidase inhibitor 2 (TIMP2), TIMP2 (gene 7077)
Briefly: BSK_KF3CT_TIMP2: BioMAP Diversity Plus: KF3CT Assay for TIMP metallopeptidase inhibitor 2 (TIMP2) Biomarker Activity (AID 2283071). The note with it: primary human keratinocytes with fibroblasts; actives raise or lower the signal. The procedure, abridged:
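TIMP-2 measured by ELISA at 24 h in human keratinocyte/fibroblast primary co-cultures exposed to chemicals. Both increases and decreases were fitted against DMSO. Parallel cultures were stained with SRB for total protein as an overt-cytotoxicity check.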

Read-out in test [15]: Transforming growth factor beta 1 (TGFb1), TGFB1 (gene 7040)
Briefly: BSK_KF3CT_TGFb1: BioMAP Diversity Plus: KF3CT Assay for Transforming growth factor beta 1 (TGFb1) Biomarker Activity (AID 2283072). The note with it: primary human keratinocytes with fibroblasts; actives raise or lower the signal. The procedure, abridged:
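ELISA quantifies TGF-b1 at 24 h post-dose in a primary human skin co-culture of keratinocytes and fibroblasts, with gain or loss judged against DMSO. Parallel SRB total-protein staining flags overt cytotoxicity.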

Read-out in test [16]: C-C motif chemokine 2 (Homo sapiens) (UniProt P13500)
Briefly: BSK_KF3CT_MCP1: BioMAP Diversity Plus: KF3CT Assay for Monocyte Chemoattractant Protein 1 (MCP1/CCL2) Biomarker Activity (AID 2283073). The note with it: primary human keratinocytes with fibroblasts; actives raise or lower the signal. The procedure, abridged: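 Biomarker MCP-1 is measured by ELISA in primary human keratinocytes co-cultured with foreskin fibroblasts, 24 h after chemical treatment; DMSO serves as the negative control and activity baseline.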

Read-out in test [17]: Matrix Metallopeptidase 9 (MMP9), MMP9 (gene 4318)
Briefly: BSK_KF3CT_MMP9: BioMAP Diversity Plus: KF3CT Assay for Matrix Metallopeptidase 9 (MMP9) Biomarker Activity (AID 2283074). Conditions: primary human keratinocytes with fibroblasts; actives raise or lower the signal. The procedure, abridged: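 MMP-9 quantified by ELISA after 24 h chemical treatment of primary human skin keratinocyte/fibroblast co-cultures; gain or loss fitted against DMSO, with parallel SRB staining (0.1% SRB, 560 nm) for overt cytotoxicity.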

Read-out in test [18]: urokinase plasminogen activator (uPA), PLAU (gene 5328)
As to the kind of experiment: BSK_KF3CT_uPA: BioMAP Diversity Plus: KF3CT Assay for urokinase plasminogen activator (uPA) Biomarker Activity (AID 2283075). Conditions: primary human keratinocytes with fibroblasts; actives raise or lower the signal. The procedure, abridged: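 ELISA read-out of uPA 24 h after dosing human skin keratinocytes co-cultured with foreskin fibroblasts. Signal change fitted both ways relative to DMSO; sulforhodamine B on parallel cultures marks overt cytotoxicity.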

Read-out in a further test: CD40, CD40 (gene 958)
Briefly: BSK_LPS_CD40: BioMAP Diversity Plus: LPS Assay for CD40 Biomarker Activity (AID 2283076). Conditions: primary human HUVEC with PBMC; actives raise or lower the signal. The procedure, abridged:
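Using a multiplexed primary human co-culture (umbilical vein endothelium plus PBMC), CD40 was read by ELISA 24 h after dosing, with cytotoxicity tracked by sulforhodamine B staining of parallel cultures and activity fitted bidirectionally versus DMSO.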

Calls of active or inactive are those of the source. How the source made its calls: active means hit-call score of the fitted dose curve at least 0.9, where 1 is the maximum; inactive means score below 0.9.

As to `Cc1occc(=O)c1O`, the result in [1], in [2], in [3], in [4], in test [5] and in test [6] was inactive. The result in test [7], in test [8], in test [9], in test [10], in test [11] and in test [12] was inactive. Moreover, the outcome in test [13], in test [14], in test [15], in test [16], in test [17] and in test [18] was inactive. Further, in the test with CD40, CD40 (gene 958), the result was inactive.

In the case of `CC(COCC(C)OC(=O)c1ccccc1)OC(=O)c1ccccc1` (stereo not given), the outcome in test [1], in test [2], in test [4], in test [5], in test [6] and in test [7] was inactive. In addition, the outcome in [8], in test [9], in test [10], in test [11], in test [12] and in test [13] was inactive. The outcome was “inactive” in test [15]; “inactive” in test [16]; “inactive” in test [17]; “inactive” in test [18]; “inactive” in the test with CD40, CD40 (gene 958). Besides, the AC50 in test [3] is 33.7 µM (active).

For `COc1ccc(C(=O)Nc2nc3ccccc3c(NCc3ccccc3)c2C#N)cc1`, the outcome in test [1], in test [2], in test [4], in [5], in test [6] and in [7] was inactive. Besides, the outcome in test [8], in [9], in test [10], in test [11], in test [12] and in test [13] was inactive. The outcome in [14], in [15], in [16], in test [17] and in test [18] was inactive. Also, the half-maximal activity concentration (AC50) was 5.53 µM (active) in test [3] and 3.97 µM (active) in the test with CD40, CD40 (gene 958).

For `O=C(Oc1ccccc1)c1cccc(C(=O)Oc2ccccc2)c1`, the outcome in test [1], in [2], in [3], in [4], in test [5] and in [6] was inactive. For the same compound, the result in test [7], in test [8], in test [9], in [10], in test [11] and in test [12] was inactive. Also, the outcome in test [13], in test [14], in test [15], in test [16], in test [17] and in test [18] was inactive. For the same compound, the result with CD40, CD40 (gene 958) was inactive.

For orientation: AC50 means the midpoint of the concentration-response curve, whichever way the signal moves.
